Results on nine compounds are retold here after PubChem BioAssay (NCATS).

Inconclusive results are not listed. The source made the active and inactive calls. Unless noted, the call rests on the fitted dose curve.

Experiment [1] can be described thus: qHTS for Inhibitors of the Functional Ribonucleoprotein Complex (vRNP) of Lassa (LASV) Arenavirus: LASV Primary Screen - GLuc reporter signal (AID 1347082; calls by dose curve; tested in HEK293 reporter line; further: on the % scale 0 is the no-effect control and ±100 the full control effect; nearly all actives have a fitted effect of over 60% in size). (qHTS replaces the single test concentration by a dilution series.)
A short description of experiment [2]: qHTS for Inhibitors of the Functional Ribonucleoprotein Complex (vRNP) of Lymphocytic Choriomeningitis Arenaviruses (LCMV): Viability assay - alamar blue signal for LCMV Primary Screen (AID 1347085; calls by dose curve; tested in HEK293 reporter line; further: on the % scale 0 is the no-effect control and ±100 the full control effect; nearly all actives have a fitted effect of over 80% in size).
The target of experiment [3] is Nucleoprotein (Lymphocytic choriomeningitis virus (strain Armstrong)) (UniProt P09992). Briefly: qHTS for Inhibitors of the Functional Ribonucleoprotein Complex (vRNP) of Lymphocytic Choriomeningitis Arenaviruses (LCMV): LCMV Primary Screen - GLuc reporter signal (AID 1347086). Further: on the % scale 0 is the no-effect control and ±100 the full control effect; nearly all actives have a fitted effect of over 70% in size.
The target of experiment [4] is Alpha-galactosidase (Coffea arabica) (UniProt Q42656). Kind of experiment: Counterscreen for Glucocerebrosidase Inhibitors: qHTS Assay for Coffee Bean alpha-Galactosidase at pH 4.5 (AID 957; active means well fitted curve in the direction sought with a large enough effect; an effect the other way counts as inactive or inconclusive;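 further: plate controls were enzyme alone for no effect and no enzyme for full effect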). The procedure, abridged: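 Quantitative HTS of compounds (0.7 nM to 77 uM) against coffee bean alpha-galactosidase at pH 4.5, measuring 4-methylumbelliferone fluorescence released from 80 uM substrate.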
In general terms: The purpose of a counterscreen is to sort out artefacts and off-target activity.

The target is the same in experiment [5]. Kind of experiment: Counterscreen for Glucocerebrosidase Inhibitors: qHTS Assay for Coffee Bean alpha-Galactosidase at pH 5.9 (AID 998; active means well fitted curve in the direction sought with a large enough effect; an effect the other way counts as inactive or inconclusive;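 further: plate controls were uninhibited enzyme for no effect and no-enzyme basal signal for full effect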). The procedure, abridged: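 Enzyme 2 nM + cpd (0.7 nM–77 uM titration) + 4-MU-alpha-Gal 80 uM, pH 5.9 citrate/Tween-20, RT 20 min, NaOH/glycine stop pH 10, fluor 365/440. Normalized to no-enzyme and full-activity controls; Hill-fit AC50.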

Experiment [6] in a line: Validation screen for inhibitors of Lassa infection (AID 463096). Further: on the % scale 0 is the no-effect control and ±100 the full control effect.
Experiment [7] is described as follows: Inducers of the Endoplasmic Reticulum Stress Response (ERSR) in human glioma: Validation (AID 504836; active means well fitted curve in the direction sought with a large enough effect; an effect the other way counts as inactive or inconclusive; further: 0% is about no effect). Summed up: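 Stably transfected U87-MG glioma cells carrying a GRP78-based luciferase sensor; 16 h compound incubation. Luminescence end-point read 10 min after Bright-Glo addition at room temperature.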
A short description of experiment [8]: qHTS for Inhibitors of the Functional Ribonucleoprotein Complex (vRNP) of Lassa (LASV) Arenavirus: Viability assay - alamar blue signal for LASV Primary Screen (AID 1347083; calls by dose curve; tested in HEK293 reporter line; further: nearly all actives have a fitted effect of over 80% in size; further: potency means the concentration at half of the fitted maximal effect).
Experiment [9] in a line: Primary qHTS to identify inhibitors of SARS-CoV-2 cell entry (AID 1645846). Further: nearly all actives have a fitted effect of over 45% in size. The conditions noted are these: activity change, negative = inhibition: at 57.1 µM (top of the series) unless noted. Summed up: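 Using luciferase-reporting pseudoviruses carrying Wuhan-Hu-1 spike, the screen tracks entry into stably ACE2-expressing cells over 48 hr. Activity is expressed relative to spike particles versus particles lacking any fusion protein.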

The nature of experiment [10]: qHTS for inhibitors of Rabies Virus screened against the NCATS CANVASS Library (AID 1347402). Further: 0% is about no effect.

Chain of Nucleoprotein (Lymphocytic choriomeningitis virus (strain Armstrong)) (P09992 whole entry, looked up): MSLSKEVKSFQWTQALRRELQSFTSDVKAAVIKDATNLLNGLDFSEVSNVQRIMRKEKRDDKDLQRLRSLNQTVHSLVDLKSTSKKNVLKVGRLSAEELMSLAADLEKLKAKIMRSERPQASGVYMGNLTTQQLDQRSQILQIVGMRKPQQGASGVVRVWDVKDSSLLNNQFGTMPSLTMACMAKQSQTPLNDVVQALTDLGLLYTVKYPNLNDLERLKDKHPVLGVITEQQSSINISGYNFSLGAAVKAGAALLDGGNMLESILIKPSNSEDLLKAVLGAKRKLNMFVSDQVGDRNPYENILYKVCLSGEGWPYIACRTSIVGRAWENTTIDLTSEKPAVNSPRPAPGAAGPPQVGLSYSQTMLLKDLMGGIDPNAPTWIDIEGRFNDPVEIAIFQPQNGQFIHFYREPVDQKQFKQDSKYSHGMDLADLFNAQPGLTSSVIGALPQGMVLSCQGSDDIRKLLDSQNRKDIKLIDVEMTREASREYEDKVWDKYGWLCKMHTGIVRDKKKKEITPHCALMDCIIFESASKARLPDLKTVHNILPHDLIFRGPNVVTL
Chain of Alpha-galactosidase (Coffea arabica) (Q42656 whole entry, looked up): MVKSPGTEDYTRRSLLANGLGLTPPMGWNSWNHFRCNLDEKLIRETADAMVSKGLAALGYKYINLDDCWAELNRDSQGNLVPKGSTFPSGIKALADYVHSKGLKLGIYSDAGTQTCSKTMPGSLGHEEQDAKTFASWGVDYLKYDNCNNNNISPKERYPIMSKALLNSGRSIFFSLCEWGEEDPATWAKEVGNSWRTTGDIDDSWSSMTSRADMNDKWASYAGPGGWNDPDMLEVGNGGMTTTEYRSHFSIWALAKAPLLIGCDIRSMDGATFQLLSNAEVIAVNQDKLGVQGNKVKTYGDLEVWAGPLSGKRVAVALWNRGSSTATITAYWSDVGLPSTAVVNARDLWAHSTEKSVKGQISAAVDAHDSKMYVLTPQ

`C=C1C(=O)O[C@H]2[C@H]1[C@H](OC(=O)/C(C)=C\C)C[C@]1(CO1)[C@@H]1[C@H](OC(C)=O)C=C(C)[C@]21O`: the Potency result in experiment [1], in experiment [2] and in experiment [3] was “inactive” each time.

As for `NC/C=C\C(=O)O`, the call in [4], in experiment [5] and in experiment [7] was inactive. The Potency entry in [6], in experiment [1] and in experiment [8] was “inactive” each time.

With `COc1cc2c(oc(=O)c3cc(C)cc(OC)c32)c2c(C3OC(C)C(O)C(C)(O)C3O)ccc(O)c12` (centres undefined), the Potency result in experiment [1], in experiment [2] and in experiment [3] was “inactive” in each case.

Regarding `O=C1NC(=O)C(=Cc2ccc(-c3ccc(F)cc3)o2)S1`, the Potency entry in [1], in experiment [2] and in experiment [3] was “inactive” throughout.

Regarding `CN1CCc2c(c3ccccc3n2Cc2ccc(C(=O)NO)cc2)C1`, the Potency result in [1] was “inactive”. Besides, in [8], the Potency was 21.7 µM (active). In experiment [9], the activity change, negative = inhibition is -18.9%.

Turning to `O=C1NC(=O)C(=Cc2ccc(-c3ccc(F)cc3O)o2)S1`, the Potency result in experiment [1], in experiment [2] and in experiment [3] was “inactive” in each case.

As for `Cn1cc(C2=C(c3ccc(Cl)cc3Cl)C(=O)NC2=O)c2ccccc21`, the result in experiment [4], in experiment [5] and in [7] was inactive. The Potency entry in [6], in experiment [1] and in [8] was “inactive” throughout.

As for `COc1cc2c3cc1Oc1c(OC)c(OC)cc4c1[C@H](Cc1ccc(cc1)Oc1cc(ccc1O)C[C@H]3N(C)CC2)N(C)CC4`, the Potency entry in experiment [1], in experiment [2] and in [3] was “inactive” in each case.

As to `COc1c(O)cc(O)c2c(=O)cc(-c3ccccc3)oc12`, the Potency entry in [1], in experiment [2] and in experiment [3] was “inactive” each time. Besides, in experiment [10], the result was inactive.
